Test results published in PubChem BioAssay AID1063 (University of Pittsburgh Molecular Library Screening Center, 2008).
Screen size: about 200,000 compounds; about 18,000 (9%) were called active. No stated cut-off is given here; in the data, active means inhibition above about 50%; inactive means the rest. What follows is part of a selection rich in actives, with near analogues and random picks from the rest.

Test: antileishmanial activity against promastigotes – primary screen (AID 1063);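 further: promastigotes grown with compound for 44 hours at 28 °C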
Details: Leishmania major promastigotes, resazurin fluorescence viability; at 10 µM; active compounds read high
In the case of O=C1CSC(c2cccc(F)c2)N1c1ccccc1F (stereo unspecified), the inhibition is reported as 1.64% (inactive). For COc1ccc(Cn2c(-c3ccc(Cl)cc3)c[n+]3ccccc23)cc1, the inhibition was 99.2% (active). With Nc1nonc1-n1nnc(C(=O)N/N=C/c2cc(Br)ccc2O)c1CSC1=NCCS1 the inhibition was 50.8% (active). With O=C(c1ccc(CSc2ccccc2)cc1)N1CCCCCC1 the inhibition was -6.75% (inactive). In the case of COc1ccc(CN(C)C(C)C(=O)NC2CCCc3ccccc32)cc1 (stereo unspecified), the inhibition is reported as 10% (inactive). For CCO/C=C1\C(=O)N(c2ccc(OCC)cc2)C(=O)c2ccccc21, the inhibition was 0.41% (inactive). In the case of COC(=O)Cc1ccc(NC(=S)NCc2ccco2)cc1, the inhibition is reported as -3.07% (inactive). For COc1ccccc1N1CCN(C(=O)c2ccc(S(=O)(=O)N3CCCCC3)cc2)CC1, the inhibition was 59.5% (active). For Cc1ccc(O)c(NC(=S)NC(=O)COc2ccc(Br)cc2)c1, the inhibition was -2.21% (inactive). For O=C(c1cccc(S(=O)(=O)N2CCCC2)c1)N(Cc1ccco1)C1CCS(=O)(=O)C1 (stereo unspecified), the inhibition was -2.42% (inactive). For CCOc1cc(C2C(C(=O)OC(C)C)=C(C)NC3=C2C(=O)CCC3)cc([N+](=O)[O-])c1O (stereo unspecified), the inhibition was 8.32% (inactive). For Cc1cc(Cl)ccc1OCCCC(=O)NCc1ccncc1, the inhibition was -0.52% (inactive). For O=C(COC(=O)c1ccccc1)Nc1cccc(S(=O)(=O)N2CCOCC2)c1, the inhibition was -3.29% (inactive). In the case of COC(=O)c1onc(-c2c(OC)cc(OC)cc2OC)c1C(=O)OC, the inhibition is reported as -8.2% (inactive). For COc1ccccc1NC(=O)/C=C/C(N)=O, the inhibition was 59.7% (active). With COc1cc(C)c(C(C)C)cc1S(=O)(=O)n1ccnc1 the inhibition was 97.8% (active). In the case of CC(C)(C)N(CC#CCC(O)(c1ccccc1)C1CCCC1)CCO (stereo unspecified), the inhibition is reported as 3.46% (inactive). For COc1ccc(N(C(=O)c2cccnc2)S(=O)(=O)c2ccc3c(c2)n(C)c(=O)n3C)cc1, the inhibition was 0.4% (inactive). For CCN(CCn1cccn1)Cc1cn[nH]c1-c1ccc(OC)cc1F, the inhibition was 2.85% (inactive). For CCO[C@H]1OC(C(=O)N2CCN(Cc3ccccc3)CC2)=C[C@@H](c2cn(C(C)=O)c3ccccc23)[C@@H]1CCCO, the inhibition was 71.4% (active). For COc1ccc(C(=O)Nc2cccc(S(C)(=O)=O)c2)cc1, the inhibition was -0.33% (inactive). For Cc1ccc(C2=Nc3c(ccc4ccccc34)C(c3ccncc3)=NN2)cc1, the inhibition was 60% (active). In the case of O=C(NC1CCCCC1)n1c(=O)oc2cc(S(=O)(=O)N3CCCCC3)ccc21, the inhibition is reported as 2.93% (inactive). For O=C(COC(=O)c1cnc(Cl)c(Cl)c1)NCc1ccco1, the inhibition was -5.74% (inactive). In the case of COc1cc(CN2CCNC(=O)C2CC(=O)NCCc2ncccc2C)cc(OC)c1 (stereo unspecified), the inhibition is reported as -4.29% (inactive). For COc1ccc(-n2nc(C(=O)Nc3cc(OC)c(OC)c(OC)c3)c3ccccc3c2=O)c(OC)c1, the inhibition was 0.87% (inactive). In the case of CCc1cccc(NC(=O)CCC(=O)O)c1, the inhibition is reported as 52.3% (active). In the case of NS(=O)(=O)c1ccc(CCNC(=O)c2ccc([N+](=O)[O-])cc2[N+](=O)[O-])cc1, the inhibition is reported as -7.26% (inactive). In the case of Cc1ccc(-c2n[nH]c(=S)n2/N=C/c2cc3c(cc2[N+](=O)[O-])OCO3)cc1, the inhibition is reported as -0.37% (inactive). In the case of Cc1cc(C)n2nc(SCC(N)=O)nc2n1, the inhibition is reported as 4.1% (inactive). In the case of CCN(CC)CCN(C(=O)c1cccc([N+](=O)[O-])c1)c1nc2ccc(OC)cc2s1, the inhibition is reported as 1.41% (inactive). For O=C(NNC(=S)NC1CCCCC1)c1ccccc1Cl, the inhibition was 16.1% (inactive). For Cc1ccc(C(=O)OC(C)CN2CCOCC2)cc1 (stereo unspecified), the inhibition was -9.42% (inactive). For O=C(c1ccc(F)cc1)n1cc(C(=S)N2CCOCC2)c2ccccc21, the inhibition was -2.86% (inactive). In the case of O=c1cc(N2CCCCC2)c(-c2ccccc2)nn1Cc1cccc(F)c1, the inhibition is reported as 16.7% (inactive). In the case of COc1ccc(C(=O)NC(=S)Nc2ccc(N3CCCC3)cc2)cc1OC, the inhibition is reported as 26.5% (inactive). In the case of O=C(CSc1nnc(-c2cccs2)n1-c1ccccc1)N1CCN(C(=O)c2ccco2)CC1, the inhibition is reported as -10.5% (inactive). For CCN(CC)S(=O)(=O)c1cc([N+](=O)[O-])ccc1NNC(=O)Nc1ccccc1, the inhibition was 31.2% (inactive). With O=C(COC(=O)c1ccccn1)Nc1cccc2ccccc12 the inhibition was -8.4% (inactive). In the case of Cc1ccc(/C=C(\C#N)C(=O)Nc2cccc3ncccc23)o1, the inhibition is reported as 55.2% (active). In the case of NC(=O)COC(=O)c1sc2cc(F)ccc2c1Cl, the inhibition is reported as -4.95% (inactive). With CCCCn1c(=O)c(C(C)=O)c(O)c2ccccc21 the inhibition was -2.04% (inactive). In the case of CC(=O)Nc1ccc(S(=O)(=O)N(C)c2ccc(OCC(=O)OCC(=O)N3CCCCC3)cc2)cc1, the inhibition is reported as -6.69% (inactive). With CC(C)CCN1CCN(Cc2cn[nH]c2C2CCCCC2)CC1CCO (stereo unspecified) the inhibition was 24.3% (inactive). With O=S(=O)(/N=C(/Nc1ccccc1)c1ccccc1)c1cccs1 the inhibition was 1.04% (inactive). For Cc1ccc(CN2CCN(Cc3ccc(OCCO)cc3)CC2CCO)o1 (stereo unspecified), the inhibition was -4.28% (inactive). For CC(c1ccco1)N(C(=O)c1ccc(S(=O)(=O)N2CCCCC2)cc1)c1ccccn1 (stereo unspecified), the inhibition was 89.7% (active). For Cc1ccc(-c2nn(-c3cccc(F)c3)cc2CNCCc2ccncc2)o1, the inhibition was 56.8% (active). With CS(=O)(=O)Nc1cccc(-c2cn3ccccc3n2)c1 the inhibition was -2.73% (inactive). In the case of COc1cccc(NC(=O)c2ccc(S(=O)(=O)N(C)C)cc2)c1, the inhibition is reported as -7.02% (inactive). In the case of N#Cc1ccc(OCc2nnc(-c3ccc([N+](=O)[O-])cc3)o2)cc1, the inhibition is reported as -3.9% (inactive). With O=C(CSc1nnc(-c2ccc([N+](=O)[O-])cc2)o1)Nc1ccccn1 the inhibition was 6.18% (inactive). In the case of COc1ccc(C(CC(=O)O)NC(=O)Cc2ccccc2)cc1 (stereo unspecified), the inhibition is reported as -6.94% (inactive). In the case of NS(=O)(=O)c1ccc(NC(=S)NC(=O)c2cccnc2)cc1, the inhibition is reported as -2.35% (inactive). In the case of CCOc1ccccc1NC(=O)Nc1cc(OC)ccc1OC, the inhibition is reported as -3.92% (inactive). In the case of CCOC(=O)/C=c1\s/c(=C\c2ccc(C#N)cc2)c(=O)n1CC(=O)Nc1cccc(C)c1C, the inhibition is reported as -1.97% (inactive). With CCN1CCN(CC(=O)c2cc(OC)c(OC)c(OC)c2)CC1 the inhibition was -5.32% (inactive). For CCOc1cnc(-c2c(-c3ccccc3Cl)noc2C)o1, the inhibition was -0.43% (inactive). With O=C(COc1ccc(S(=O)(=O)N2CCCCC2)cc1)NCc1ccccn1 the inhibition was -4.35% (inactive). With O=C(CCCN1C(=O)c2cccc3cccc(c23)C1=O)N1CCN(Cc2ccc3c(c2)OCO3)CC1 the inhibition was 53.9% (active). With CCCCc1ccc(NC(=S)NCCCN2CCOCC2)cc1 the inhibition was 32.5% (inactive).
